About 1,900 (0.47%) of roughly 400,000 compounds were called active. A call without a number means that no potency is given here. About 14% were inconclusive and are not listed. Calls come from the whole dose curve; as a rule, active = well fitted cell-killing curve with a large enough effect; inconclusive = small, poorly fitted or top-dose-only effect, or effect the other way; inactive = no such curve, though single readings can be large or run the other way. For the sample, actives were picked, then their nearest neighbours and some compounds at random.
Potency is the fitted concentration of half-maximal effect.

The nature of this experiment: Viability Counterscreen for Primary qHTS for Inhibitors of ATXN expression. Note: nearly all actives have a fitted effect of over 40% in size. The following applies: S2 cells (HEK-293 line with an ATXN2-luciferase reporter) viability, CellTiter-Fluor protease fluorescence, 24 h; series mostly up to 56.7 µM.
As to `CC(C)(C)C1CCc2c(sc(NC(=O)c3ccccc3F)c2C(=O)N2CCCCC2)C1` (stereo not drawn), the Potency result was “inactive”. Consider `Cc1nc2cc(NC(=O)[C@@H]3C[C@@H](Sc4ccccn4)CN3Cc3ccccc3C)ccc2s1`, for which the Potency result was “inactive”. To `COc1cccc2[nH]c(C(=O)NCCc3ccccc3)cc12` belongs “inactive”. Turning to `C[C@@H]1CN(Cc2ccc3c(c2)CN(Cc2ccc(Oc4ncccn4)cc2)CCO3)C[C@H](C)O1`, the Potency entry was “inactive”.

For `COc1ccccc1Cc1c(-c2ccc(Cl)cc2)nc2ccc(Cl)cn12`, the Potency entry was “inactive”. As for `C=CC[C@@H](CC(=O)N[C@@H](CO)Cc1ccccc1)C(=O)NCCOC(=O)[C@@H](CC=C)CC(=O)OC(C)(C)C`, the entry is “inactive”; as for `Cc1ccc(F)cc1S(=O)(=O)N1CCC(c2nc3ccccc3s2)CC1`, “inactive”.

As to `Cc1nc2nc(NCc3cccc(Br)c3)[nH]n2c(=O)c1Cc1ccccc1`, the Potency entry is “inactive”.

Regarding `COc1ccc(-n2nc3c(N4CCC(C(=O)NCc5ccccc5)CC4)nnc(C)c3c2C)cc1`, the Potency result is “inactive”.

As to `O=C1CCN(Cc2ccc(-c3ccccc3)cc2)CCN1Cc1ccccn1`, the Potency result is “inactive”.

For `Cc1c(C(=O)Nc2ccccn2)oc2ccc(Br)cc12`, the Potency entry was “inactive”. Turning to `CC1(C)[C@H](O[C@H]2O[C@H](C(=O)O)[C@@H](O)[C@H](O)[C@H]2O[C@@H]2O[C@H](C(=O)O)[C@@H](O)[C@H](O)[C@H]2O)CC[C@@]2(C)[C@H]1CC[C@]1(C)[C@H]2C(=O)C=C2[C@H]3C[C@@](C)(C(=O)O)CC[C@]3(C)CC[C@]21C`, the Potency result was “inactive”. As for `CCc1ccccc1N1CC(c2nc3ccccc3n2CCCCOc2ccccc2)CC1=O` (stereo not drawn), the entry is “inactive”; as for `COC(=O)C1CCCCN1Cc1ccc2c(c1)CN(Cc1cc(OC)c3c(c1)OCO3)CCO2` (stereo not drawn), “inactive”; as for `CCCCOc1ccc(CN2C(=O)C(=O)c3cc(Br)cc(C)c32)cc1OC`, 25.1 µM (active). For the compound `COc1ccc(-c2cc(C)nc3nc(N)nn23)cc1`, the Potency result was “inactive”. As for `COc1ccc(C2OC(CCc3ccccc3)Cc3[nH]c(=S)[nH]c(=O)c32)cc1` (stereo not drawn), the entry is “inactive”. To `Oc1ccc(Br)cc1/C=N/Nc1ccccn1` belongs 0.251 µM (active). As for `COc1ccccc1C(=O)N[C@@H]1c2ccccc2C2(CCN(C(=O)c3csnn3)CC2)[C@H]1OC`, the entry is “inactive”.

On to `COc1ccc(CN(C)CCn2cc(C(=O)N3CCSCC3)nn2)cc1C`, for which the Potency entry is “inactive”. For the compound `CCN1C(=O)N[C@@H](c2ccccc2)C(C(=O)OC)=C1C`, the Potency entry is “inactive”. In the case of `CCc1ccccc1NC(=O)[C@@H]1CCC(=O)N1C1OC(=O)c2c1ccc(OC)c2OC` (stereo partly drawn), the Potency result is “inactive”. To `CCCNC(=O)c1cc(C2CCCN(C(=O)c3ccc4c(c3)CCO4)C2)on1` (stereo not drawn) belongs “inactive”. As for `Cc1ccc(-c2ccnc(-n3ncc(C(=O)N(C)Cc4cccc5ncccc45)c3C3CC3)n2)o1`, the entry is “inactive”; as for `CO/N=C(/C(=O)N[C@@H]1C(=O)N2C(C(=O)O)=C(Cn3nnc(C)n3)CS[C@H]12)c1csc(N)n1`, “inactive”. To `COc1ccc(C[C@H](N)C(=O)N[C@@H]2[C@H](O)[C@H](n3cnc4c(N(C)C)ncnc43)O[C@@H]2CO)cc1` belongs 2 µM (active); to `O=c1cc(COc2cccc(C(F)(F)F)c2)nc2sc3c(n12)CCCC3`, “inactive”. For `O=[N+]([O-])c1cc(S(=O)(=O)Nc2cccc(Cl)c2)ccc1N=Nc1c(O)[nH]c2ccccc12`, the Potency is 28.2 µM (active).

With `COc1cc(C)c(CN2CCc3nnc(C(C)NC(=O)c4cccnc4)n3CC2)cc1C` (stereo not drawn), the Potency entry was “inactive”. As for `Cn1nccc1C(=O)NCC1CCC2(CCN(Cc3c(O)ccc4ccccc34)CC2)O1` (stereo not drawn), the Potency result was “inactive”. Turning to `N#Cc1ccc(-c2nc3c(Cl)cc(C(F)(F)F)cn3c2Cc2ccccc2C(F)(F)F)cc1`, the Potency entry was “inactive”. Turning to `OC[C@@H]1CN(Cc2ccncc2)C[C@H](n2cnc3c(N4CCN(c5ccccc5)CC4)ncnc32)O1`, the Potency entry is “inactive”. In the case of `COc1ccc(NC(=O)C2Cc3c(-c4ccc(Cl)cc4)ccnc3O2)cc1` (stereo not drawn), the Potency result was “inactive”. Consider `COCCCNC(=S)N(Cc1ccccc1)Cc1ccc(F)cc1`, for which the Potency result was “inactive”. To `CCC1CN(CCNC(=O)c2cccnc2C)Cc2cc(OC)ccc2O1` (stereo not drawn) belongs “inactive”.

For `O=C(NC1=CC(=O)c2ccccc2C1=O)c1ccccc1`, the Potency is 7.08 µM (active). As for `COc1ccc(CCN2C(=O)C(C)=C(C)C2=O)cc1OC`, the entry is “inactive”; as for `Cc1ccc2c(C)nc(N3CCCC(C(=O)NC(C)(C)CO)C3)nc2c1` (stereo not drawn), “inactive”. In the case of `O=C(CSc1ncn[nH]1)NCc1ccc2c(c1)OCO2`, the Potency result is “inactive”. As for `COc1cnc(-c2ccccn2)nc1Oc1ccc(C(C)(C)C)cc1`, the figure is 10 µM (active). Turning to `COc1ccc2c(c1)CCc1cnc(-n3ncc(C(=O)NCCN4CCOCC4)c3C)nc1-2`, the Potency entry is “inactive”. As to `CCC1(C2CCN(Cc3cccnc3)CC2)NC(=O)N(CC2COc3ccccc3O2)C1=O` (stereo not drawn), the Potency entry is “inactive”. As for `COc1ccc(CN2CCC3(CCC(CNC(=O)c4ccco4)O3)CC2)cc1OC` (stereo not drawn), the Potency result is “inactive”. With `O=S(=O)(c1ccc(F)cc1)N1CCN(Cc2ccccc2C(F)(F)F)CC1`, the Potency entry was “inactive”.

Take `CCOc1ccc(N2CC(c3nc4ccccc4n3CCOc3ccc(OC)cc3)CC2=O)cc1` (stereo not drawn): the Potency result was “inactive”.

As for `CC(C)c1ccc(S(=O)(=O)Nc2ccc(O)c(Sc3nc4ccccc4s3)c2)cc1`, the Potency entry is “inactive”.

As for `CCC1CN(CCNC(=O)c2cccc(C)n2)Cc2cc(OC)ccc2O1` (stereo not drawn), the Potency result is “inactive”.

`CCOC(=O)[C@]12CCC=C1N(Cc1ccco1)C(=O)[C@H](CC(=O)NCc1cccc(C(F)(F)F)c1)C2`: the Potency entry is “inactive”. To `C=CCC[C@@H](Cc1ccc(F)cc1)C(=O)O[C@H](CNC(=O)[C@H](CC=C)CC(=O)N(CCO)Cc1ccccc1)c1ccccc1` belongs 25.1 µM (active). Regarding `COc1ccc(-c2nc3nc(C)cc(C)n3c2Nc2c(C)cccc2C)cc1`, the Potency was 28.2 µM (active). As for `c1ccc(C[C@H]2CNCCN2CCC23CC4CC(CC(C4)C2)C3)cc1`, the figure is 31.6 µM (active); as for `Cc1cccc(CNC(=O)c2cnn(-c3nccc(-c4ccccc4F)n3)c2C2CC2)n1`, “inactive”; as for `COc1cc(/C=C/C(N)=O)cc(OC)c1OC`, “inactive”. To `O[C@H]1C[C@H](c2ccc(Cl)cc2)N(Cc2cccs2)C[C@@H]1n1cc(C2CC2)nn1` belongs 22.4 µM (active).

Take `CCCc1c2oc(C(=O)O)cc(=O)c2cc2c(=O)cc(C(=O)O)n(CC)c12`: the Potency entry was “inactive”. To `Cc1cnc(C(=O)N2CCOc3ccc(CN4CCCC(C(=O)c5cccnc5)C4)cc3C2)[nH]1` (stereo not drawn) belongs “inactive”; to `CCc1noc(C)c1C(=O)NCCN1Cc2cc(OC)ccc2OC(CC)C1` (stereo not drawn), “inactive”. As for `C=C1C(=O)[C@]23C[C@H]1CCC2[C@@]1(C)C(C[C@@H]3O)[C@](C)(C(=O)O)CC[C@@H]1O` (stereo partly drawn), the figure is 15.8 µM (active); as for `CC1CCCN(CC(=O)Nc2cc(Cl)ccc2Oc2ccccc2)C1` (stereo not drawn), “inactive”; as for `COC(=O)c1cc(OC)ccc1-c1ccc(OC)cc1`, “inactive”. As for `CC(C)(C)OC(=O)N1CCN(C(=O)c2[nH]c(C(F)(F)F)nc2-c2ccccc2)CC1`, the entry is “inactive”. Consider `CCOP(=O)(OCC)C(Cc1ccccc1)N=C(c1ccccc1)c1ccccc1` (stereo not drawn), for which the Potency result was “inactive”. Turning to `CCCCN1C(=O)C(C)=C(C)C1OCCc1ccc(OC)c(OC)c1` (stereo not drawn), the Potency entry is “inactive”. As for `COc1ccc(C(O)c2nc(-c3ccc(OC)nc3)cs2)cc1` (stereo not drawn), the entry is “inactive”; as for `C=CC[C@@H](CC(=O)N[C@H](CO)Cc1ccccc1)C(=O)N[C@H](C)COC(=O)[C@@H](CC=C)Cc1ccc(F)cc1`, “inactive”. To `O=[N+]([O-])c1c(NCCO)cc(Sc2nc3ccccc3s2)c2nonc12` belongs 20 µM (active). Take `Cc1cccc(Cc2c(C)nc3nc(SCc4ccccc4Cl)nn3c2C)c1`: the Potency entry is “inactive”. For `CCOC(=O)/C(=C\c1ccc([N+](=O)[O-])cc1)C(=O)c1cc(C(C)=O)c(Nc2ccccc2)s1`, the Potency is 31.6 µM (active).

Turning to `Cc1coc2c(O)cc3c(c12)OC1(N2CCCCC2)C(=O)NCCCC31` (stereo not drawn), the Potency is 31.6 µM (active). Regarding `COc1cc(=O)n2c(c1C(=O)N(C)Cc1nccs1)CCN(Cc1ccc(Cl)cc1)CC2`, the Potency result was “inactive”. Turning to `C/C(=N\NC(=O)Cc1ccc(Cl)cc1)c1ccccn1`, the Potency is 5.62 µM (active).

Take `COc1ccc(-c2cc(NC=O)c3ncc(-c4ccccc4)n3c2)cc1OC`: the Potency result is “inactive”. As for `CCOC(=O)[C@]12CCCC=C1N(Cc1cccc3ccccc13)C(=O)[C@H](CC(=O)NCC13CC4CC(CC(C4)C1)C3)C2`, the entry is “inactive”; as for `O=C(NN=Cc1ccc([N+](=O)[O-])cc1)C1CC1`, “inactive”. As to `COc1cccc(CN2CCC3(CC2)c2ccccc2[C@@H](NC(=O)c2ccccc2OC)[C@@H]3O)c1`, the Potency result is “inactive”.

For `CC(C)Oc1ccc(CN2CCC2(C)C(=O)NCc2ccc(C(F)(F)F)cc2)cc1` (stereo not drawn), the Potency entry was “inactive”. `Cc1ccc2cccc(NC(=O)c3cccc4ccccc34)c2n1`: the Potency result is “inactive”. In the case of `COc1ccc(NC(=O)C(=O)NCc2ccco2)cc1`, the Potency entry was “inactive”. `Cc1nnc(C(=O)NC(C)(C)c2nc(C(=O)NCc3ccc(F)cc3)c(O)c(=O)n2C)o1`: the Potency entry is “inactive”. As for `Cc1oc(-c2cccc(NC(=O)c3ccccc3)c2)nc1CNC(=O)c1cnc2ccccn2c1=O`, the entry is “inactive”; as for `COc1cc(NC(=O)c2[nH]cnc2C(N)=O)cc(C(=O)Nc2cccc(C(F)(F)F)c2)c1`, 10 µM (active). Consider `CCCCN1CC(c2nc3ccccc3n2CCCCOc2ccc(C)cc2C)CC1=O` (stereo not drawn), for which the Potency was 25.1 µM (active).

Consider `COc1cc(=O)n2c(c1C(=O)N(C)Cc1nonc1C)CCN(C(=O)c1ccc(C)cc1C)CC2`, for which the Potency entry was “inactive”. As for `CN(C)CCN1CCN(c2cc(-c3cccc(Cl)c3)nc3ccnn23)CC1`, the entry is “inactive”; as for `COC(=O)c1ccccc1-c1cc(C)cc2c1OC(CNC(=O)C1CCOC1)C2` (stereo not drawn), “inactive”.

As to `CC(=O)Nc1ccc(C=CC(=O)c2ccc([N+](=O)[O-])cc2)cc1`, the Potency entry was “inactive”. To `CS(=O)(=O)NC(=O)CCC/C=C\C[C@H]1C(=O)C[C@@H](O)[C@@H]1/C=C/[C@H](O)COc1ccccc1` belongs “inactive”. As for `COc1cccc(CSc2nc3nc(C)cc(C)n3n2)c1`, the entry is “inactive”; as for `Cc1cc(NS(=O)(=O)c2ccc(NC(=O)c3cccnc3)cc2)nc(C)n1`, “inactive”; as for `O=C1/C(=C\c2ccc([N+](=O)[O-])cc2)CS(=O)(=O)C/C1=C/c1ccc([N+](=O)[O-])cc1`, 2.67 µM (active). As for `COc1ccc(C)cc1N1C(=O)[C@@H]2C[C@H]1CN2Cc1cccc(OC)c1O`, the entry is “inactive”. With `CC(=O)Nc1ccccc1-c1nc(CNC(=O)c2ccc(Cl)cc2)c(C)o1`, the Potency entry was “inactive”. To `COc1ccccc1C1CN(Cc2ccccc2O)Cc2ccccc2O1` (stereo not drawn) belongs “inactive”. As for `CC(C)C[C@H]1CNC(=S)N1C[C@H]1CCCN1C[C@H](Cc1ccc(O)cc1)N1C[C@H](Cc2ccc(O)cc2)N(CC2CCCCC2)C1=S`, the figure is 31.6 µM (active). To `O=C(CSc1n[nH]c(=O)n1-c1ccccc1)Nc1ccccc1C(F)(F)F` belongs “inactive”; to `CN[C@H]1C[C@H]2c3cc(Oc4ccccc4C)ccc3CCN2C(=O)[C@H]1[C@H](C)O`, “inactive”; to `CCCCCc1c(Cc2ccccc2)ncn1CCc1ccccc1OC`, 22.4 µM (active). For the compound `COC(=O)Cc1ccc(OCC(=O)Nc2ccc(OC(F)(F)F)cc2)cc1`, the Potency result was “inactive”.

Source of the values: PubChem BioAssay AID651635 (National Center for Advancing Translational Sciences (NCATS), 2012).
